Screens: PubChem BioAssay, Broad Institute
Pf Dd2 inh: inhibitors of Plasmodium falciparum Dd2 growth; P. falciparum Dd2 growth, SYBR Green, 72 h; hits give low values; activity change, % at 10 µM; hit rate 2.3% among 94,000; AID 1159554; in the data active = activity change below about -80%; inconclusive = no clear call, values can overlap the other calls
T cruzi growth-1: blocks T. cruzi growth in NIH3T3 culture; AID 624255; inhibition, % at 8.34 µM; T. cruzi beta-gal in NIH3T3, GalScreen luminescence, 90 h; hit rate 5.9% among 77,000;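 active = mean inhibition above about 93%, with at least 55% of replicates each passing it, limit read from the data, passing the limit was not always enough; inconclusive = only one of those two conditions holds; inactive = neither condition holds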
C diff growth: blocks growth of Clostridium difficile | Clostridium difficile clinical isolate growth, OD600, 24 h; hits give low values | growth activity, negative = inhibition, % at 16 µg/mL (by protocol) | hit rate 0.25% among 86,000 | AID 1259249;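 active = mean growth activity at or below -80% and every replicate also at or below -80%; inconclusive = mean at or below -80% but some replicate above -80%; inactive = mean growth activity above -80%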;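 note: 0% = DMSO wells and -100% = levofloxacin 16 µg/mL wells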
T cruzi growth-2: Trypanosoma cruzi proliferation inhibition; shares compounds with T cruzi growth-1; T. cruzi beta-gal in NIH3T3, GalScreen luminescence, 90 h; inhibition, % at 8.35 µM; hit rate 72% among 5,600; AID 651739;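 active = mean replicate inhibition above about 95% and at least 55% of replicates individually reaching it, limit read from the data; inconclusive = only one of the two criteria is met; inactive = neither criterion is met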
T cruzi growth-3: blocks T. cruzi growth in NIH3T3 host cells. shares compounds with T cruzi growth-1. hit rate 21% among 5,600. inhibition, % at 2.09 µM. T. cruzi beta-gal in NIH3T3, GalScreen luminescence, 90 h;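 active = mean inhibition above about 95%, with at least 55% of replicates also reaching it, limit read from the data; inconclusive = meets just one of the two conditions; inactive = meets neither condition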;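 note: plate controls were neutral control median for no effect and positive control median for full effect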
3T3 cytotox: kills mouse NIH/3T3 fibroblasts; shares compounds with T cruzi growth-1; NIH/3T3 viability, CellTiter-Glo ATP luminescence, 90 h; cytotoxicity (signal decrease), % at 8.35 µM; hit rate 14% among 5,600;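 active = mean signal decrease across replicates above about 35% based on untreated-well scatter, with enough replicates individually passing, limit read from the data; inconclusive = no rule stated though some were filed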;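 note: 0% = median of neutral control wells and 100% = median of positive control wells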
NIH3T3 tox 2: kills mouse NIH/3T3 fibroblasts. shares compounds with T cruzi growth-1. NIH/3T3 viability, CellTiter-Glo ATP luminescence, 90 h. inhibition, % at 24.9 µM. hit rate 56% among 5,600;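 active = mean loss of cell viability signal at or above a set limit, and enough replicates individually reaching it; inconclusive = meets only the mean limit or only the replicate share; inactive = meets neither condition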;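 note: 0% = median of neutral control wells and 100% = median of positive control wells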
Starred values were filed as active, the others as inactive; ? = inconclusive; / = no result shown. Shown are actives, neighbours in structure and some others; about 6.8% of the full set was active somewhere.

SMILES	Pf Dd2 inh	T cruzi growth-1	C diff growth	T cruzi growth-2	T cruzi growth-3	3T3 cytotox	NIH3T3 tox 2
CC=Cc1ccc2n(c1=O)C[C@@H]1[C@@H](CO)[C@H](C(=O)NCC)N(C(=O)c3cccnc3)[C@H]21 (mixture of isomers)	3	-23	1	/	/	/	/
C[C@H]1CN([C@@H](C)CO)S(=O)(=O)c2ccc(C#CC3CCCCC3)cc2O[C@@H]1CN(C)C	-48	109*	16	109*	81	18	104*
COCC#Cc1ccc2c(c1)O[C@@H](CN(C)Cc1ccncc1)[C@H](C)CN([C@@H](C)CO)S2(=O)=O	-8	?	-1	94	97*	2	65*
O=C(C[C@@H]1CC[C@@H](NS(=O)(=O)c2ccc(F)cc2)[C@H](CO)O1)N1CCc2ccccc2C1	14	104*	0	0	9	-15	7
COc1cc(CN2CC3(CCN(C(=O)Nc4cccc(F)c4)CC3)c3c(n(C)c4cc(OC)ccc34)[C@@H]2CO)cc(OC)c1	-72	/	3	/	/	/	/
O=C(C[C@H]1CC[C@@H](NC(=O)Nc2ccc3c(c2)OCO3)[C@H](CO)O1)NCc1ccc(F)cc1	-2	1	3	/	/	/	/
CS(=O)(=O)N1CC(=O)N2[C@H](CO)[C@@H](c3ccc(C#CCC4CCCC4)cc3)[C@@H]2C1	4	/	-21	/	/	/	/
C[C@@H]1CCCCO[C@@H](CN(C)C(=O)NC2CCCCC2)[C@H](C)CN([C@@H](C)CO)C(=O)c2cc(NS(=O)(=O)c3ccccc3)ccc2O1	-29	?	6	/	/	/	/
C[C@@H]1CN([C@@H](C)CO)S(=O)(=O)c2ccc(C#Cc3cccc(F)c3)cc2O[C@H]1CN(C)S(=O)(=O)c1ccccc1F	-79	112*	13	110*	?	8	34*
O=C(NC1CCCC1)N1CCCCN2[C@@H](CO)[C@@H](c3ccc(-c4ccncc4)cc3)[C@@H]2C1	8	105*	20	97*	42	11	-9
C[C@H](CO)N1C[C@H](C)[C@@H](CN(C)S(=O)(=O)c2cn(C)cn2)Oc2c(NC(=O)C3CCCCC3)cccc2C1=O	18	/	0	/	/	/	/
C[C@@H]1CCCCO[C@H](CN(C)C(=O)Cc2ccccc2)[C@@H](C)CN([C@@H](C)CO)C(=O)c2cc(N(C)C)ccc2O1	-22	97*	-6	46	27	-40	-13
COc1ccc(S(=O)(=O)N(C)C[C@@H]2Oc3ncc(C#CC4(O)CCCC4)cc3C(=O)N([C@@H](C)CO)C[C@H]2C)cc1	-51	30	4	/	/	/	/
C[C@H]1CN([C@@H](C)CO)C(=O)c2cc(NS(=O)(=O)c3ccc(Cl)cc3)ccc2O[C@@H]1CN(C)Cc1ccc(-c2ccccc2)cc1	48	111*	22	103*	21	-2	104*
COc1ccc(S(=O)(=O)N(C)C[C@H]2OCCCC[C@@H](C)Oc3ccc(NS(=O)(=O)c4ccc(Cl)cc4)cc3C(=O)N([C@@H](C)CO)C[C@H]2C)cc1	-67	/	-1	/	/	/	/
CC(C)CC#Cc1ccc2c(c1)O[C@H](CN(C)C(=O)NC(C)C)[C@H](C)CN([C@H](C)CO)S2(=O)=O	-27	63	1	/	/	/	/
CCCN1[C@H](C(=O)NCC2CC2)[C@@H](CO)[C@@H]2Cn3c(ccc(/C=C/c4ccccc4)c3=O)[C@@H]21	-21	48	11	/	/	/	/
C[C@@H]1CN([C@H](C)CO)C(=O)c2cc(NC(=O)Nc3ccc(C(F)(F)F)cc3)ccc2O[C@@H](C)CCCCO[C@H]1CN(C)C	-80	72	33	/	/	/	/
CC(=O)N1CC(=O)N2[C@@H](CO)[C@@H](c3ccc(C#Cc4cccnc4)cc3)[C@@H]2C1	31	/	-3	/	/	/	/
CC(C)C#Cc1ccc([C@H]2[C@@H](CO)N3CCCCN(C(=O)c4ccc5c(c4)OCO5)C[C@@H]23)cc1	-1	99*	-7	110*	106*	68*	50*
C[C@@H]1CN([C@@H](C)CO)C(=O)Cc2cc(NC(=O)CCCCCC(=O)Nc3ccccc3N)ccc2O[C@@H]1CN(C)Cc1ccc(Cl)c(Cl)c1	-33	87	0	/	/	/	/
CCN(C[C@H]1N[C@@H](CO)[C@@H]1c1ccc(C2=CCCC2)cc1)C(=O)c1ccncc1	-34	105*	-4	98*	0	-12	55*
COc1ccc(S(=O)(=O)N(C)C[C@@H]2OCCCC[C@@H](C)Oc3ccc(NS(=O)(=O)c4ccc(Cl)cc4)cc3C(=O)N([C@H](C)CO)C[C@@H]2C)cc1	-60	/	4	/	/	/	/
CO[C@H]1CN(C)C(=O)c2cc(NC(=O)c3ccccc3)ccc2OC[C@@H](C)NC[C@@H]1C	15	8	/	/	/	/	/
C[C@@H]1CN([C@H](C)CO)C(=O)c2cccc(NC(=O)Nc3ccc(C(F)(F)F)cc3)c2O[C@H]1CN(C)Cc1ccccc1	-33	61	11	/	/	/	/
SMILES	Pf Dd2 inh	T cruzi growth-1	C diff growth	T cruzi growth-2	T cruzi growth-3	3T3 cytotox	NIH3T3 tox 2
O=C(Nc1cccc(F)c1)N1CCCCN2[C@H](CO)[C@H](c3ccc(-c4ccccc4F)cc3)[C@@H]2C1	8	107*	17	96*	91	19	59*
CO[C@@H]1CN(C)C(=O)c2cc(NC(=O)C3CCCC3)ccc2OC[C@@H](C)NC[C@@H]1C	/	-29	/	/	/	/	/
N#C[C@H]1[C@@H](c2ccc(C#CC3CCCCC3)cc2)[C@H](CO)N1C(=O)Nc1ccc(F)cc1	-52	/	22	/	/	/	/
O=C(C1CC1)N1CC(=O)N2[C@H](C1)[C@@H](c1ccc(-c3cccnc3)cc1)[C@@H]2CO	23	/	-4	/	/	/	/
C[C@H]1CCCCO[C@@H](CN(C)C(=O)Nc2ccc(F)cc2)[C@@H](C)CN([C@@H](C)CO)C(=O)c2cc(NS(=O)(=O)c3cn(C)cn3)ccc2O1	-46	17	8	/	/	/	/
C[C@@H]1CN([C@H](C)CO)C(=O)c2cc(NC(=O)Nc3ccc(F)cc3)ccc2O[C@H]1CN(C)Cc1ccc(Oc2ccccc2)cc1	-13	-23	-2	/	/	/	/
C[C@H](CO)N1C[C@H](C)[C@H](CN(C)Cc2ccncc2)OCCCC[C@H](C)Oc2ccc(NC(=O)NC3CCCCC3)cc2C1=O	20	97*	-2	106*	31	1	13
CN(C)C(=O)c1ccc(-c2ccc(C3[C@@H]4CN(Cc5cccnc5)C[C@H]3N4)cc2)cc1 (stereo partly specified)	-16	/	-7	/	/	/	/
C[C@@H]1CN([C@H](C)CO)C(=O)c2cccc(NC(=O)c3ccncc3)c2O[C@@H]1CN(C)Cc1ccccc1	3	35	9	/	/	/	/
COC(=O)C[C@H]1CC[C@H]2[C@H](COc3ccc(NS(=O)(=O)c4ccc(F)cc4)cc3C(=O)N2C)O1	26	97*	-8	28	2	-7	-3
Cc1noc(C)c1NC(=O)N[C@H]1CC[C@H](CC(=O)Nc2ccc(-c3ccccc3)cc2)O[C@@H]1CO	-49	31	/	/	/	/	/
